{
  "source": "PubChem BioAssay AID651815",
  "about": "(National Center for Advancing Translational Sciences (NCATS), 2012)",
  "note": "Out of some 2,100 compounds screened, about 1,100 (52%) were called active. About 29% were inconclusive and are not listed. Calls follow the shape of the dose curve; as a rule, active = well fitted inhibition curve with a large enough effect; inconclusive = small, poorly fitted or top-dose-only effect; inactive = no such curve, though single readings can be large or run the other way. The set was probably picked from earlier hits. The list shows a part of the results. Potency is read from the fitted curve at half-maximal effect.",
  "data": [
    {"target": "DNA dC->dU-editing enzyme APOBEC-3F (Homo sapiens) (UniProt Q8IUX4)", "sequence (Q8IUX4 whole entry, looked up)": "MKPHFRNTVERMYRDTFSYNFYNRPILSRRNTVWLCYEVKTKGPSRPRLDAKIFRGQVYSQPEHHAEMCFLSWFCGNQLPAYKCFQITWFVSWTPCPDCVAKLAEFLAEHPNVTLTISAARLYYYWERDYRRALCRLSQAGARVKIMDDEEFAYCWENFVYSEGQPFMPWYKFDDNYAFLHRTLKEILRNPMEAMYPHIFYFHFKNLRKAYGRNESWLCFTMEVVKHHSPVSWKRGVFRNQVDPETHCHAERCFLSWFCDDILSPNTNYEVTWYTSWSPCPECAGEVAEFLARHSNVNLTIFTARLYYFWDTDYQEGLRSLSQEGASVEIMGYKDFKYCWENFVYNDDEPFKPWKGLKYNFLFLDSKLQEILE", "test": "qHTS for inhibitors of Vif-A3F interactions: Cherry picks counterscreen; also: nearly all actives have a fitted effect of over 65% in size", "settings": "HeLa A3F-eYFP/Vif cells, eYFP fluorescence, 24 h; series mostly up to 46.1 µM", "in_short": "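Rescue of Vif-driven A3F-eYFP degradation read as cellular eYFP fluorescence after 24 h compound exposure (several concentrations) in stable HeLa cells; MG132 (2 mM stock) as positive control.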", "values": [
      {"smiles": "Nc1c(C(=O)c2ccccc2)sc2nsc(SCCN3CCOCC3)c12", "Potency": "7.31 µM (active)"},
      {"smiles": "Cc1nn(-c2ccc(F)cc2)c(Cl)c1/C=C1\\C(=O)Nc2ccccc21", "Potency": "5.59 µM (active)"},
      {"smiles": "Cc1[nH]c2ccccc2c1/C=N/Nc1ccc([N+](=O)[O-])cc1", "Potency": "9.2 µM (active)"},
      {"smiles": "Clc1ccccc1C1CC(c2ccccc2)=Nc2ccccc2N1", "note": "(configuration not stated)", "Potency": "inactive"},
      {"smiles": "COCCNC(=S)N/N=C/c1ccc(-c2ccc([N+](=O)[O-])cc2)o1", "Potency": "15.8 µM (active)"},
      {"smiles": "CN1CCc2c(sc(NC(=O)CSc3ccc(F)cc3)c2-c2nc3ccccc3s2)C1", "Potency": "14.6 µM (active)"},
      {"smiles": "CCOc1cc(/C=C2\\CN(C)C/C(=C\\c3ccc(O)c(OCC)c3)C2=O)ccc1O", "Potency": "2.5 µM (active)"},
      {"smiles": "N=C1/C(=C\\c2coc3ccccc3c2=O)C(=O)N=C2SC(c3ccncc3)=NN12", "Potency": "20.6 µM (active)"},
      {"smiles": "CCN1/C(=C/c2cccc[n+]2C)Sc2ccc(OC)cc21", "Potency": "20.6 µM (active)"},
      {"smiles": "COc1ccc(C(C)(O)c2nc(-c3ccccc3OC)cs2)cc1", "note": "(configuration not stated)", "Potency": "12.5 µM (active)"},
      {"smiles": "Cc1cc(C)c(C(=O)N(CCN(C)C)CC2CCCN(Cc3ccccc3F)C2)o1", "note": "(configuration not stated)", "Potency": "inactive"},
      {"smiles": "COC(=O)c1ccc(Oc2cc(C)nc(SC)n2)cc1", "Potency": "2.8 µM (active)"},
      {"smiles": "CCCn1nc(C(=O)N2CC(=O)Nc3ccccc32)c2ccccc2c1=O", "Potency": "11.2 µM (active)"},
      {"smiles": "CCn1cc(/C=C/c2cc[n+](C)cc2)c2ccccc21", "Potency": "0.0498 µM (active)"},
      {"smiles": "C(=C\\c1c[nH]c2ccccc12)/c1ccc2ccccc2n1", "Potency": "18.4 µM (active)"},
      {"smiles": "N#C/C(=C/c1ccc(N2CCOCC2)o1)c1ccc(Cl)cc1", "Potency": "4.61 µM (active)"},
      {"smiles": "Cc1ccc2nc3c(cc(S(=O)(=O)c4ccccc4)c(=N)n3Cc3ccco3)c(=O)n2c1", "Potency": "inactive"},
      {"smiles": "N=C1S/C(=C\\c2ccc(-c3cccc(Cl)c3)o2)C(=O)N1c1nccs1", "Potency": "18.4 µM (active)"},
      {"smiles": "Cc1cccc(N2CCN(C(=O)c3cccc(N4CCCC4=O)c3)C(C)C2)c1", "note": "(configuration not stated)", "Potency": "6.27 µM (active)"},
      {"smiles": "CCS(=O)(=O)Nc1cccc(C2=NN(C(=O)c3ccco3)C(c3ccco3)C2)c1", "note": "(configuration not stated)", "Potency": "11.2 µM (active)"},
      {"smiles": "COc1cc(OC)c(/C=C/c2ccc3ccccc3[n+]2C)c(OC)c1", "Potency": "11.6 µM (active)"},
      {"smiles": "Cc1cc(N/N=C/c2ccc(O)cc2O)nc(-n2nc(C)cc2C)n1", "Potency": "inactive"},
      {"smiles": "COc1ccc(/C=N/NC(=O)c2cccnc2)cc1CSc1ccccn1", "Potency": "3.14 µM (active)"},
      {"smiles": "CCOC(=O)c1c(CC(C)C)csc1/N=C/C1C(=O)CCCC1=O", "Potency": "inactive"},
      {"smiles": "CN(C)c1ccc(/C=C/c2cc(N(C)C)nc3ccccc23)cc1", "Potency": "8.2 µM (active)"},
      {"smiles": "O=C(NNc1ncc(C(F)(F)F)cc1Cl)c1c(Cl)cccc1Cl", "Potency": "4.44 µM (active)"},
      {"smiles": "CC(C)N1CCc2c(sc(NC(=O)c3cc4cc([N+](=O)[O-])ccc4s3)c2C(N)=O)C1", "Potency": "23.1 µM (active)"},
      {"smiles": "CC(=O)c1cccc(NC(=O)/C=C/c2ccc([N+](=O)[O-])s2)c1", "Potency": "16.4 µM (active)"},
      {"smiles": "Cc1cccc(NC(=O)/C=C/c2ccc([N+](=O)[O-])s2)c1", "Potency": "7.31 µM (active)"},
      {"smiles": "Cc1nc(SCC(=O)c2ccccc2)c(C#N)c(-c2ccco2)c1C(=O)NCc1ccco1", "Potency": "inactive"},
      {"smiles": "Cc1cc2c(cc(C(=O)OCC(=O)NCc3cccs3)n2C(C)C)o1", "Potency": "1.77 µM (active)"},
      {"smiles": "Cc1cc(NC(=O)CSc2nc3c(C)cccc3cc2C#N)no1", "Potency": "6.51 µM (active)"},
      {"smiles": "COc1ccc(-c2cc(NC=O)c3ncc(-c4ccc(OC)c(OC)c4)n3c2)cc1OC", "Potency": "4.44 µM (active)"},
      {"smiles": "Cc1cc2nc3c(=O)n(Cc4ccccc4)c(=O)[nH]c3nc2cc1N", "Potency": "0.125 µM (active)"},
      {"smiles": "COc1cc(C2Oc3ccccc3C=C2[N+](=O)[O-])cc(OC)c1OC", "note": "(configuration not stated)", "Potency": "15.8 µM (active)"},
      {"smiles": "CCOc1ccc2nc(NC(=O)c3nc(SC(C)C)ncc3Cl)sc2c1", "Potency": "11.6 µM (active)"},
      {"smiles": "CN(C)c1ccc(/C=C2/C[N+](C)(C)C/C(=C/c3ccc(N(C)C)cc3)C2=O)cc1", "Potency": "7.31 µM (active)"},
      {"smiles": "CC(=O)Nc1cccc(-c2ccnc3c2CC(C)(C(=O)Nc2cccc(C(C)=O)c2)O3)c1", "note": "(configuration not stated)", "Potency": "9.94 µM (active)"},
      {"smiles": "Cc1cccc(C(=O)Nc2nnc(C3=COCCO3)o2)c1", "Potency": "inactive"},
      {"smiles": "N#Cc1c(-c2ccccc2F)cc(C2CC2)nc1SCC(=O)c1cccs1", "Potency": "14 µM (active)"},
      {"smiles": "Cc1ccc(N=C2NC(=O)/C(=C/c3cccn3C)S2)cc1", "Potency": "15.8 µM (active)"},
      {"smiles": "C/C(CCC(C)C)=N\\NC(=S)NCc1ccccc1", "Potency": "inactive"},
      {"smiles": "N#CCSc1ccccc1NC(=O)CN1C(=O)NC(CCc2ccccc2)C1=O", "note": "(configuration not stated)", "Potency": "inactive"},
      {"smiles": "CCCCCCc1cc2cc(-c3nnc(-c4ccccc4)o3)c(=O)oc2cc1O", "Potency": "3.53 µM (active)"},
      {"smiles": "COc1ccc(C)cc1NCc1cc(=O)oc2cc(-c3ccccc3)c(O)cc12", "Potency": "inactive"},
      {"smiles": "Cn1cccc1/C=C1\\SC(=Nc2ccc(O)cc2)NC1=O", "Potency": "6.27 µM (active)"},
      {"smiles": "COc1ccc(/C=N\\NC(=O)c2ccccc2F)cc1COc1ccc(F)cc1F", "Potency": "2.23 µM (active)"}
    ]}
  ]
}
